Source: PubChem BioAssay (Tox21)
Several values for one entry are separate records, joined by “and”; a condition that tells them apart may be missing. Equal entries are not always repeated. Results filed as inconclusive are left out. Activity calls are given as the source filed them. The call rests on the fitted dose curve; in most records, active means well fitted curve in the direction sought with a large enough effect in the repeat runs; inconclusive means weak or mixed curves; inactive means no such curve, though single readings can be large; an effect the other way counts as inactive or inconclusive.

What was measured:
[1] = A CellTox Green Cytotoxicity Assay to monitor cytotoxicity in HepG2 cells - 0 hour (AID 1224882); further: nearly all actives have a fitted effect of over 35% in size
How it was run: (§1)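 HepG2 cells, 600/well, preincubated 5 h with CellTox Green dye, then exposed to Tox21 compounds in DMSO at 37 C for up to 40 h. Dead-cell DNA fluorescence read at the indicated time point.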

[2] = A CellTox Green Cytotoxicity Assay to monitor cytotoxicity in HepG2 cells - 32 hour (AID 1224883); further: nearly all actives have a fitted effect of over 50% in size; further: potency means the concentration at half of the fitted maximal effect
How it was run: as §1

[3] = A CellTox Green Cytotoxicity Assay to monitor cytotoxicity in HEK293 cells - 8 hour (AID 1224884); further: nearly all actives have a fitted effect of over 35% in size; further: potency means the concentration at half of the fitted maximal effect
How it was run: (§2)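 HEK293 cells, 600/well, were preincubated 5 hours and then exposed to compounds at 37 C for up to 40 hours. A cell-impermeant cyanine dye staining dead-cell DNA was read by fluorescence at 0, 8, 16, 24, 32 and 40 h time points.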

[4] = qHTS RealTime-Glo MT Cell Viability Assay in HEK293 cells - 24 hour (AID 1224886); further: nearly all actives have a fitted effect of over 50% in size; further: potency means the concentration at half of the fitted maximal effect; on activity change, negative = cytotoxicity: top concentration of the series differs between compounds
How it was run: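 HEK293 cells were seeded at 600 cells/well together with NanoLuc luciferase and cell-permeant prosubstrate, preincubated 5 h at 37 C/5% CO2, then given compound in DMSO by pintool. Luminescence from viable-cell prosubstrate reduction was read repeatedly over 40 h.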

[5] = qHTS RealTime-Glo MT Cell Viability Assay in HEK293 cells - 8 hour (AID 1224887); further: nearly all actives have a fitted effect of over 50% in size; further: potency means the concentration at half of the fitted maximal effect; on activity change, negative = cytotoxicity: top concentration of the series differs between compounds
How it was run: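 600 cells/well were plated with the nonlytic NanoLuc/prosubstrate reagent, pre-incubated 5 h, then given 23 nL of compound in DMSO. Incubation at 37 C for 40 h, with luminescence from viable-cell-reduced substrate read repeatedly from 0 h.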

[6] = qHTS RealTime-Glo MT Cell Viability Assay in HepG2 cells - 0 hour (AID 1224889); further: nearly all actives have a fitted effect of over 50% in size
How it was run: (§3)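 HepG2 cells were seeded at 600 cells/well together with NanoLuc luciferase and a cell-permeant prosubstrate, preincubated 5 h at 37 C/5% CO2, then pin-dosed with compounds in DMSO. Nonlytic luminescence from viable cells was read at each time point.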

[7] = qHTS assay to identify small molecule antagonists of the estrogen receptor alpha (ER-alpha) signaling pathway using the BG1 cell line in the presence of 0.1 nM 17-beta-estradiol - cell viability counter screen (AID 1259241); further: nearly all actives have a fitted effect of over 40% in size; further: potency means the concentration at half of the fitted maximal effect
How it was run: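 VM7Luc4E2, 4,000 cells/well, phenol red-free medium + 10% charcoal-stripped FBS; 24 hr plating; cpd + 0.1 nM E2 final, 22 hr 37C/5% CO2; CellTiter-Fluor 30 min, fluorescence.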

[8] = A CellTox Green Cytotoxicity Assay to monitor cytotoxicity in HEK293 cells - 16 hour (AID 1224888); further: nearly all actives have a fitted effect of over 35% in size; further: potency means the concentration at half of the fitted maximal effect
How it was run: as §2

[9] = A CellTox Green Cytotoxicity Assay to monitor cytotoxicity in HepG2 cells - 8 hour (AID 1224890); further: nearly all actives have a fitted effect of over 45% in size; further: potency means the concentration at half of the fitted maximal effect
How it was run: as §1

[10] = qHTS RealTime-Glo MT Cell Viability Assay in HepG2 cells - 16 hour (AID 1224885); further: nearly all actives have a fitted effect of over 50% in size; further: potency means the concentration at half of the fitted maximal effect
How it was run: as §3
On the % scale 0 is the no-effect control and ±100 the full control effect.

CCC(C)(C)c1cc(O)c(C(C)(C)CC)cc1O
active: Potency [2] 49 µM | Potency [4] 21.9 µM | Potency [5] 21.9 µM
inactive: Potency [1] | Potency [3] | Potency [6] | Potency [7]

C=C(C)C(=O)OCCC[Si](Cl)(Cl)Cl
inactive: Potency [1] | Potency [2] | Potency [3] | Potency [4] | Potency [5] | Potency [8] | Potency [9] | Potency [7]

O=C1NC2CCCCN2C12CCN(CCCN1c3ccccc3CCc3ccc(Cl)cc31)CC2 (stereo not given)
inactive: Potency [1] | Potency [3] | Potency [6]
active: Potency [2] 23.9 µM | Potency [4] 8.49 µM | Potency [5] 6.01 µM

CN(C)c1ccc(N=Nc2ccccc2C(=O)O)cc1
inactive: Potency [1] | Potency [2] | Potency [3] | Potency [4] | Potency [6] | Potency [9] | Potency [7]

CC(C(O)c1ccccc1)N(C)CCOC(c1ccccc1)c1ccccc1 (stereo not given)
inactive: Potency [1] | Potency [3] | Potency [7]
active: Potency [2] 26.8 µM | Potency [4] 21.3 µM | Potency [9] 26.8 µM

CC(C)c1ccccc1N
inactive: Potency [1] | Potency [2] | Potency [3] | Potency [4] | Potency [5] | Potency [8] | Potency [6] | Potency [9] | Potency [7]

Cc1c(C(=O)O)cccc1[N+](=O)[O-]
inactive: Potency [1] | Potency [2] | Potency [3] | Potency [4] | Potency [5] | Potency [8] | Potency [6] | Potency [9] | Potency [7]

C/C=C/C(=O)Oc1c(CCCCCC(C)C)cc([N+](=O)[O-])cc1[N+](=O)[O-]
inactive: Potency [1] | Potency [9]
active: Potency [2] 38.9 µM | Potency [10] 21.9 µM | Potency [4] 19.5 µM | Potency [7] 27.3 µM

S=C(SSSSSSC(=S)N1CCCCC1)N1CCCCC1
inactive: cytotoxicity [1] -6.55% [at 15.8 µM] | cytotoxicity increase [2] 16.8% [at 15.8 µM] | cytotoxicity increase [3] -0.556% [at 15.8 µM] | activity change [8] 19.1% [at 15.8 µM, active compounds read high] | activity change, negative = cytotoxicity [6] -21.4% [at 15.8 µM]

O=C(O)CCCCCCC(=O)O
inactive: Potency [1] | Potency [2] | Potency [10] | Potency [4] | Potency [6] | Potency [9] | Potency [7]

CC(C)=CCCC(C)O (stereo not given)
inactive: Potency [1] | Potency [2] | Potency [10] | Potency [5] | Potency [8] | Potency [6] | Potency [9] | Potency [7]

CCCCCCCCCCCCOC(=O)c1cc(O)c(O)c(O)c1
active: Potency [3] 54.7 µM | Potency [10] 48.8 µM and 49 µM | Potency [4] 4.35 µM and 3.89 µM | Potency [5] 7.73 µM and 6.17 µM | Potency [8] 54.7 µM and 43.6 µM | Potency [9] 48.8 µM and 21.9 µM
inactive: Potency [1] | Potency [6]

CN(C)c1ccc(N=NS(=O)(=O)O)cc1
active: Potency [5] 34.5 µM
inactive: Potency [1] | Potency [2] | Potency [3] | Potency [8] | Potency [9]

Cc1c(-c2ccc(O)cc2)n(Cc2ccc(OCCN3CCCCCC3)cc2)c2ccc(O)cc12
active: Potency [2] 10.7 µM | Potency [10] 23.9 µM | Potency [4] 2.68 µM | Potency [5] 2.39 µM | Potency [8] 23.9 µM
inactive: Potency [1] | Potency [6]

CO[Si](CCCNCCNCCN)(OC)OC
inactive: Potency [1] | Potency [3] | Potency [10] | Potency [4] | Potency [5] | Potency [8] | Potency [6] | Potency [9] | Potency [7]

Oc1ccc(-c2ccc(O)cc2)cc1
inactive: Potency [1] | Potency [2] | Potency [3] | Potency [8] | Potency [6] | Potency [9] | Potency [7]

O=C1OC(OC(=O)c2cccnc2Nc2cccc(C(F)(F)F)c2)c2ccccc21 (stereo not given)
inactive: Potency [1] | Potency [3] | Potency [10] | Potency [4] | Potency [5] | Potency [8] | Potency [6] | Potency [9]

CC1(C)C(=O)N(CO)C(=O)N1CO
inactive: Potency [1] | Potency [2] | Potency [10] | Potency [4] | Potency [5] | Potency [6] | Potency [9]

C/C=C/C=N/NC(=O)c1ccncc1
inactive: Potency [1] | Potency [2] | Potency [10] | Potency [6] | Potency [9] | Potency [7]

C=C[C@](C)(O)CC[C@@H]1[C@@]2(C)CCCC(C)(C)[C@@H]2CC[C@@]1(C)O
inactive: Potency [1] | Potency [6] | Potency [7]
active: Potency [2] 49 µM | Potency [10] 49 µM | Potency [9] 54.9 µM

C=C1C(C)(C)[C@@]2(Cl)C(Cl)[C@]1(Cl)C(Cl)(Cl)C2(Cl)Cl (stereo not given in full)
inactive: Potency [1] | Potency [6] | Potency [9] | Potency [7]
active: Potency [2] 53.9 µM | Potency [5] 53.9 µM

CCN=C1C=CC(=C(c2ccc(N(CC)CC)cc2)c2ccc(N(CC)CC)cc2)c2ccccc21
active: Potency [2] 19.4 µM | Potency [10] 19.4 µM | Potency [4] 7.71 µM | Potency [5] 17.3 µM | Potency [8] 19.4 µM | Potency [7] 24.2 µM
inactive: Potency [1]

CC(C)(C)c1cc(CCC(=O)NCCCCCCNC(=O)CCc2cc(C(C)(C)C)c(O)c(C(C)(C)C)c2)cc(C(C)(C)C)c1O
inactive: Potency [1] | Potency [2] | Potency [3] | Potency [8] | Potency [6] | Potency [7]

CC(C)=CCCC(C)CCOC(=O)C(C)C (stereo not given)
inactive: Potency [1] | Potency [3] | Potency [10] | Potency [4] | Potency [5] | Potency [8] | Potency [6] | Potency [9] | Potency [7]

OCCCc1cccnc1
inactive: Potency [1] | Potency [2] | Potency [3] | Potency [5] | Potency [9] | Potency [7]

CCCCCCCC/C=C\CCCCCCCC(=O)NCc1ccc(O)c(OC)c1
active: Potency [4] 2.39 µM | Potency [5] 1.51 µM
inactive: Potency [1] | Potency [3] | Potency [10] | Potency [8] | Potency [6] | Potency [9]

Oc1cc2ccccc2cc1O
inactive: Potency [1] | Potency [2] | Potency [3] | Potency [9] | Potency [7]

Cc1c(C)n(Cc2ccccc2)c2ccc(C(=O)OCCN(C)C)cc12
active: Potency [2] 23.9 µM
inactive: Potency [1] | Potency [3] | Potency [5] | Potency [6] | Potency [7]
